Common to all, as to experiment: DAPPL (digital affinity profiling via proximity ligation, sequencing); 10 mM Tris-HCl pH 7.5, 50 mM NaCl, 1 mM DTT, 4% glycerol, room temperature, 30 min; GST-TFs on glutathione beads, 16-mer random dsDNA library, 0.1% formaldehyde crosslink after washing; high values mean tight binding
Conditions in all cases: protein: recombinant; tags: N-terminal GST; dsDNA, one strand shown

The target of one experiment is T1, GABPA (Homo sapiens, UniProt Q06546 1-454).
T1 sequence: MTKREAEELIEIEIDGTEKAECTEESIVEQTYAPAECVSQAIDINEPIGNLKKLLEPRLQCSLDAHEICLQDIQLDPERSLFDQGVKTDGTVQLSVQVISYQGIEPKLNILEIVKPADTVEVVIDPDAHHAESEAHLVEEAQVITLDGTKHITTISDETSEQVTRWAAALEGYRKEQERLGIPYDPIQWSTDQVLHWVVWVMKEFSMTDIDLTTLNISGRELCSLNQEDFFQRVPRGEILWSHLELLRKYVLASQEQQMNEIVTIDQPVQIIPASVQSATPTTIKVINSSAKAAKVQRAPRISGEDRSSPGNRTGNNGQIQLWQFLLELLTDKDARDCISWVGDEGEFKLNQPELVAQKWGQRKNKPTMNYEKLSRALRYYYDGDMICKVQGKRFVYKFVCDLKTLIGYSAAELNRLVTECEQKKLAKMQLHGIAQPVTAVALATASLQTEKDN
Summed up: (§1)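 Binding signal is each hexamer's read frequency for a factor divided by its frequency in the tag-only sample. The factors were GST-fused human transcription factors from yeast, captured on glutathione beads, DNA-barcoded and pooled with that sample. Pools were incubated with 200 nmole of a random double-stranded 16-mer DNA library in Tris/NaCl/DTT/glycerol buffer at room temperature for 30 min, then washed, crosslinked with 0.1% formaldehyde, proximity-ligated with BsaI/T4 ligase (1 h, 37 °C), PCR-amplified and sequenced on an Illumina NextSeq500.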

The next experiment concerns the target T2, EHF (Homo sapiens, UniProt Q9NZC4 1-300).
T2 sequence: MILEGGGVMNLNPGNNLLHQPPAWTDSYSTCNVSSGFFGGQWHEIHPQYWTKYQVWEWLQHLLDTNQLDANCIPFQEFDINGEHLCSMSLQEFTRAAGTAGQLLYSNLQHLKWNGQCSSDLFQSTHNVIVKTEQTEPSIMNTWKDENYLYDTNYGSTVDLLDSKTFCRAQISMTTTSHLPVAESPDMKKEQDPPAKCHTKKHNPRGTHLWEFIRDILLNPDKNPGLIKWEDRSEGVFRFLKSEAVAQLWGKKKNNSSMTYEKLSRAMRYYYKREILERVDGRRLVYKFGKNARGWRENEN
The gist of the method: as §1

Another experiment deals with ETV5 (Homo sapiens, UniProt P41161 1-510). The gist of the method: as §1
The target in another experiment is T3, ELK4 (Homo sapiens, UniProt P28324-2 1-405).
T3 sequence: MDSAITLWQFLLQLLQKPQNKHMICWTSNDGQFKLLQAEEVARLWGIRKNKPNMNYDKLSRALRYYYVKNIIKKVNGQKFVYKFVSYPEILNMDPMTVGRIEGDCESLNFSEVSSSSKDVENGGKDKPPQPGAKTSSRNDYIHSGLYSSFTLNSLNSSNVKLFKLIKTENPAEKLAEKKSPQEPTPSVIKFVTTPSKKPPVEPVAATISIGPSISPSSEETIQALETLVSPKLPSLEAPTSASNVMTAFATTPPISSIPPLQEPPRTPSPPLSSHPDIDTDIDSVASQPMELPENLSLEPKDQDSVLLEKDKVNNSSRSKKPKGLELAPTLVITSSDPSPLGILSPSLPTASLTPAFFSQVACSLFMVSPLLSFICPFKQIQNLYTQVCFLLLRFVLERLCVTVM
The gist of the method:
as §1

The target in a further experiment is T4, ETV3 (Homo sapiens, UniProt P41162-2 1-143).
T4 sequence: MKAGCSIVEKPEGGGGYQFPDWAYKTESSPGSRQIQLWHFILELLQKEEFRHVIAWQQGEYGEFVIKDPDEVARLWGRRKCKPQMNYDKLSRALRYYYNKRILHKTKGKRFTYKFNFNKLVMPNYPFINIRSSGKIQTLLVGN
The gist of the method: as §1

The next experiment deals with T5, ERG (Homo sapiens, UniProt P11308 1-479).
T5 sequence: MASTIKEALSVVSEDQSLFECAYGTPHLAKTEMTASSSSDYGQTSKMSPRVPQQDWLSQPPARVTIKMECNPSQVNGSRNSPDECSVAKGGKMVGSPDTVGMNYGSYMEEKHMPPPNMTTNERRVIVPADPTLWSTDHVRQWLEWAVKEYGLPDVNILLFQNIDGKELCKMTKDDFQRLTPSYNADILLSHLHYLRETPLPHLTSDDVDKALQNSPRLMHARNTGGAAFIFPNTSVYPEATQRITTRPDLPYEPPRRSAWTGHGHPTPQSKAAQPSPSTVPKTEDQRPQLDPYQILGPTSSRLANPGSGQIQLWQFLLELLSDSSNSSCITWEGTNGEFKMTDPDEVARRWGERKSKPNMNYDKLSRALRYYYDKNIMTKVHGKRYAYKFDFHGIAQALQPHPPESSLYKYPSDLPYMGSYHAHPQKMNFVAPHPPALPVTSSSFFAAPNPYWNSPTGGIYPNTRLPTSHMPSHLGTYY
Summed up: as §1

In the next experiment the target is ELF1 (Homo sapiens, UniProt P32519 1-619). Summed up: as §1
For another experiment, the target named is SPI1 (Homo sapiens, UniProt P17947 1-270). The gist of the method:
as §1

A further experiment has as its target SPIB (Homo sapiens, UniProt Q01892 1-262). Summed up:
as §1

A further experiment has as its target ELF4 (Homo sapiens, UniProt Q99607 1-663). The gist of the method:
as §1

The target of the next experiment is T6, ETV2 (Homo sapiens, UniProt O00321 1-342).
T6 sequence: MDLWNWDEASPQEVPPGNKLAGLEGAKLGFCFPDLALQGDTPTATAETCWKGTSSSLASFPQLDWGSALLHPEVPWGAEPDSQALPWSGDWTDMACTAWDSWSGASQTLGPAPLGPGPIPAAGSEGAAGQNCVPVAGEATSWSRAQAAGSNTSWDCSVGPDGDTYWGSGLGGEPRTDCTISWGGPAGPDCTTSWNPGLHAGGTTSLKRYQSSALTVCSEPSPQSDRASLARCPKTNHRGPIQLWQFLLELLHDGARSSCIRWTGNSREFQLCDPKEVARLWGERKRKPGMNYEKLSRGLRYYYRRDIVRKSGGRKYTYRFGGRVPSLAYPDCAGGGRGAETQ
Summed up:
as §1

The target of a further experiment is ETV1 (Homo sapiens, UniProt P50549 1-477). The gist of the method: as §1
In the next experiment the target is T7, ETV3L (Homo sapiens, UniProt Q6ZN32 1-361).
T7 sequence: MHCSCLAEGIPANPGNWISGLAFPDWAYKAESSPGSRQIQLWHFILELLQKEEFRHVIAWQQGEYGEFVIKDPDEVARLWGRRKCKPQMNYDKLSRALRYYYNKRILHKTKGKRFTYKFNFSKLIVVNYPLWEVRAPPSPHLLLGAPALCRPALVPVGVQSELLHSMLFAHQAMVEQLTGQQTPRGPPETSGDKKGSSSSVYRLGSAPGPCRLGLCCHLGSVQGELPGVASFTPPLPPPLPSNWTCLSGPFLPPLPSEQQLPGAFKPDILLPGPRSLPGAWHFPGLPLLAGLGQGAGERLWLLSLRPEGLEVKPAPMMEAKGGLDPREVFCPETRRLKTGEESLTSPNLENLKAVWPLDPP
The gist of the method: as §1

A further experiment addresses T8, ETS2 (Homo sapiens, UniProt P15036 1-469).
T8 sequence: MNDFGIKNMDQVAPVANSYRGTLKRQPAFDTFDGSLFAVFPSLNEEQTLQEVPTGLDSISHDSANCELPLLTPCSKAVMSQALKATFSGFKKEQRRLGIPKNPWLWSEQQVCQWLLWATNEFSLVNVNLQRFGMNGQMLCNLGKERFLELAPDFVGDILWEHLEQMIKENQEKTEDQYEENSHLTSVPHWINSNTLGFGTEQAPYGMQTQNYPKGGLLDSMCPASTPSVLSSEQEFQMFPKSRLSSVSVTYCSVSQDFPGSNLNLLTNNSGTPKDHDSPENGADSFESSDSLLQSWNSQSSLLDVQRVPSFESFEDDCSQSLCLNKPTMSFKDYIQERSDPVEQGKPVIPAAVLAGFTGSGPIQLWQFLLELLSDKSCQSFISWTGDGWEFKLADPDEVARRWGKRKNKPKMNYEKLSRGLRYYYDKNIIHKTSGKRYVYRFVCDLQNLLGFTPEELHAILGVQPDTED
Summed up: as §1

Another experiment addresses T9, ETV7 (Homo sapiens, UniProt Q9Y603 1-341).
T9 sequence: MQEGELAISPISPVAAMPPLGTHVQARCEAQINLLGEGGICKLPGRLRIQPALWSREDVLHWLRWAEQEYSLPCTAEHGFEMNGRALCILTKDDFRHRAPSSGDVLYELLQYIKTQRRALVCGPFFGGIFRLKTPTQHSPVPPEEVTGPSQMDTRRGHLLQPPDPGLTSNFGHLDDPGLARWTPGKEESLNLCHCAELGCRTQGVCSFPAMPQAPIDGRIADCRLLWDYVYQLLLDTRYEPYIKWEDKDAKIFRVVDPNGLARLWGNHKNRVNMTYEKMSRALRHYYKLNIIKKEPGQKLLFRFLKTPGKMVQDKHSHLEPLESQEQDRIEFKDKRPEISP
Summed up:
as §1

Sequence of ETV5 (P41161 whole entry): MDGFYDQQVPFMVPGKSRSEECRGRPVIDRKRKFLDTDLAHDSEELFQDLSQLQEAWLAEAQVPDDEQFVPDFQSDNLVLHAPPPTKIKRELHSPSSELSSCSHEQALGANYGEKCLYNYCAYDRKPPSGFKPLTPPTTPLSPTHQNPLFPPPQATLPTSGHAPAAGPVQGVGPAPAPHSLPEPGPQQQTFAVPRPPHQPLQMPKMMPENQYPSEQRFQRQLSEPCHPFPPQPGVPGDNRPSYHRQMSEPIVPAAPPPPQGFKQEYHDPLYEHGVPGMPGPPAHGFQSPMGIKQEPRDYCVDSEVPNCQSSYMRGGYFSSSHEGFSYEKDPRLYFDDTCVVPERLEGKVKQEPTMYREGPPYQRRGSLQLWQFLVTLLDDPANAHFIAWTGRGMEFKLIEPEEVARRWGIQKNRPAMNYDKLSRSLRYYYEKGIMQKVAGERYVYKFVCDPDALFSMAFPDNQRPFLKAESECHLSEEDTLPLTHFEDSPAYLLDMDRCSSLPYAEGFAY
Sequence of ELF1 (P32519 whole entry): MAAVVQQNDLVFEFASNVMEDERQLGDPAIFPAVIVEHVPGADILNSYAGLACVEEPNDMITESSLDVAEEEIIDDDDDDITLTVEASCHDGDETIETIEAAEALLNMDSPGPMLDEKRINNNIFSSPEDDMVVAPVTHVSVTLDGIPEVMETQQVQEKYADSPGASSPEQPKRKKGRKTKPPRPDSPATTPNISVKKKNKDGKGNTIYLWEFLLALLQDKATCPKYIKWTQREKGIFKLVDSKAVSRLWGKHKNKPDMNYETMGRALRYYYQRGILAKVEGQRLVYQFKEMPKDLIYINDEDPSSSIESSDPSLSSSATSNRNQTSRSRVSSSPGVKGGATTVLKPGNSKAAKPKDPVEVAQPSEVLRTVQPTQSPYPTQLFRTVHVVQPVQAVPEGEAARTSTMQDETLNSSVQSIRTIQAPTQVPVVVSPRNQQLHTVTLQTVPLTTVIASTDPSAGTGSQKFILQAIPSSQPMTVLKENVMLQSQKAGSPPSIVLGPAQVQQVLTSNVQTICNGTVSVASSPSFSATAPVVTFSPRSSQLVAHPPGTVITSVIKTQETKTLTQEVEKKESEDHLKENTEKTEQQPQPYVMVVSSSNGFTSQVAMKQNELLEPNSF
Sequence of ELF4 (Q99607 whole entry): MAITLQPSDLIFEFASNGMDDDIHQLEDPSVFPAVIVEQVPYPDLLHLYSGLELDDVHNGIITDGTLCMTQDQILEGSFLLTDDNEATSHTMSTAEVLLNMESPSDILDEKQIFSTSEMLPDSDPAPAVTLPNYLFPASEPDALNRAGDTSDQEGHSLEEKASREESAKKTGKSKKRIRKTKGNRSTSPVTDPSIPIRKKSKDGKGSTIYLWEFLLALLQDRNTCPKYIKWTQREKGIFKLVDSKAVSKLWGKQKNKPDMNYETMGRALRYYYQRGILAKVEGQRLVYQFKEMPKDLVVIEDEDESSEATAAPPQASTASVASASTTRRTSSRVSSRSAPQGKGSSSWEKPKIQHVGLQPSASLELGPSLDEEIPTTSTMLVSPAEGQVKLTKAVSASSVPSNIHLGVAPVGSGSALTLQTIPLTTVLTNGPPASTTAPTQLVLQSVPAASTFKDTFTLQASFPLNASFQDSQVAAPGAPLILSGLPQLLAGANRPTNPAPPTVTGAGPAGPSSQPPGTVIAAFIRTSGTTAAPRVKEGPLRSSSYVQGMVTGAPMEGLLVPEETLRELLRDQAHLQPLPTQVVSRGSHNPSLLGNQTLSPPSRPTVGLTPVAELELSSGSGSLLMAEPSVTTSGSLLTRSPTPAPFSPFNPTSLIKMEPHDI
Sequence of SPIB (Q01892 whole entry): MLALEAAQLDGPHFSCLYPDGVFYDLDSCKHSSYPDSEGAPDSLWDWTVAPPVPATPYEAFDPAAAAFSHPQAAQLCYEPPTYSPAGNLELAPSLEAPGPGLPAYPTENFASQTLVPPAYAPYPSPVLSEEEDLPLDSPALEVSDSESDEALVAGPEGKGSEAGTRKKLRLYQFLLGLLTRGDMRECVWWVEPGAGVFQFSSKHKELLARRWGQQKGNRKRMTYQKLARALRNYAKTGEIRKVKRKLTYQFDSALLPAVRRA
Sequence of ETV1 (P50549 whole entry): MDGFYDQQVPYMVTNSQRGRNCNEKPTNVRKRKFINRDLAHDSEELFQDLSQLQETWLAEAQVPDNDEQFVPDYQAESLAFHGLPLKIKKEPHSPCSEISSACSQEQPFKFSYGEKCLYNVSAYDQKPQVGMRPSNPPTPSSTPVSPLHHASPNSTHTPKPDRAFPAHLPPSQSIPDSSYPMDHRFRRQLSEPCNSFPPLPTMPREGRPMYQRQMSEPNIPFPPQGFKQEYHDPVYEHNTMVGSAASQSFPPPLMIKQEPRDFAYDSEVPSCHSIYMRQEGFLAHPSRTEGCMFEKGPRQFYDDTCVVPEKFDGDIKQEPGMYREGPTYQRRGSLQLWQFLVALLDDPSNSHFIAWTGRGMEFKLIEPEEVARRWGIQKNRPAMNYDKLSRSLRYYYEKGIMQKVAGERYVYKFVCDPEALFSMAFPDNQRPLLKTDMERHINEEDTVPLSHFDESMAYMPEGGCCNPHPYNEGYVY

For GACTTA, the binding signal was 1.03 fold enrichment (6-mer frequency, TF over GST control) with GABPA; 1.04 fold enrichment (6-mer frequency, TF over GST control) with EHF; 1.01 fold enrichment (6-mer frequency, TF over GST control) with ETV5; 1 fold enrichment (6-mer frequency, TF over GST control) with ELK4; 1.02 fold enrichment (6-mer frequency, TF over GST control) in the experiment with ETV3.

Consider AGAAAA, for which the binding signal in the experiment with GABPA is 1.03 fold enrichment (6-mer frequency, TF over GST control); in the experiment with ERG, 1.02 fold enrichment (6-mer frequency, TF over GST control); with ELF1, 1.02 fold enrichment (6-mer frequency, TF over GST control); with EHF, 1.02 fold enrichment (6-mer frequency, TF over GST control); in the experiment with SPI1, 1.11 fold enrichment (6-mer frequency, TF over GST control); with SPIB it was 1.08 fold enrichment (6-mer frequency, TF over GST control). The binding signal is 1.02 fold enrichment (6-mer frequency, TF over GST control) with ETV5; 1.04 fold enrichment (6-mer frequency, TF over GST control) in the experiment with ELF4; 1.1 fold enrichment (6-mer frequency, TF over GST control) with ETV2; 1.05 fold enrichment (6-mer frequency, TF over GST control) with ETV1; 1 fold enrichment (6-mer frequency, TF over GST control) with ETV3L; 1.09 fold enrichment (6-mer frequency, TF over GST control) with ETS2. Further, the binding signal in the experiment with ETV7 was 1.04 fold enrichment (6-mer frequency, TF over GST control).

For the origin of these results see paper PMC7862700, “An all-to-all approach to the identification of sequence-specific readers for epigenetic DNA modifications on cytosine”.
